Consider 59 molecules from the antibiotic and cytotoxicity screens of Wong et al. (2023).

The whole screen tested about 39,000 compounds, of which about 1,500 (3.8%) were called active. What follows is part of a selection rich in actives, with near analogues and random picks from the rest.

The assay has as its system HSkMC (human skeletal muscle cells). The assay is described as follows: cytotoxicity call (relative viability < 0.9). Conditions: 10 µM.
As for `C[C@H](CO)N1C[C@H](C)[C@H](CN(C)Cc2ccc(Cl)c(Cl)c2)Oc2ccc(NC(=O)Cc3cn(C)c4ccccc34)cc2CC1=O`, the cytotoxicity call was “inactive”.
With `CN1CCN(C(=O)C[C@H]2C[C@@H]3c4cc(NS(=O)(=O)c5ccc(F)cc5)ccc4O[C@@H]3[C@@H](CO)O2)CC1` the entry was “inactive”; with `COc1ccc(S(=O)(=O)N2C[C@H](O)COC[C@@H]3O[C@@H](CC(=O)N[C@H]4CCN(Cc5ccccc5)C4)CC[C@H]32)cc1`, “inactive”; with `C[C@H](CO)N1C[C@H](C)[C@H](CN(C)Cc2ccc(-c3ccccc3)cc2)Oc2ccc(NC(=O)Nc3ccc4c(c3)OCO4)cc2CC1=O`, “inactive”.
With `C[C@@H]1CN([C@@H](C)CO)C(=O)c2cc(NC(=O)C3CCCCC3)ccc2O[C@@H](C)CCCCO[C@@H]1CN(C)C(=O)c1ccncc1` the entry was “inactive”; with `C[C@@H]1CN([C@@H](C)CO)C(=O)c2c(c3ccccc3n2C)-c2ccccc2CO[C@@H]1CN(C)Cc1ccc(C(=O)O)cc1`, “inactive”; with `C[C@@H]1CN([C@H](C)CO)C(=O)c2ccccc2-c2ccccc2CO[C@@H]1CN(C)C(=O)Nc1cccc(Cl)c1Cl`, “inactive”.
With `C[C@H](O)[C@H](O)[C@@H](O)[C@@H](O)/C=N/NC(=O)CCCCC(=O)NO` the entry was “inactive”; with `COc1cccc(C#Cc2ccc3c(c2)O[C@@H](CN(C)S(=O)(=O)c2ccccc2F)[C@H](C)CN([C@@H](C)CO)S3(=O)=O)c1`, “inactive”; with `CC(C)NC(=O)N(C)C[C@@H]1Oc2ccc(NC(=O)NC3CCCCC3)cc2C(=O)N([C@H](C)CO)C[C@@H]1C`, “inactive”.
As to `C[C@H]1CN([C@@H](C)CO)C(=O)c2cccc(NS(C)(=O)=O)c2O[C@H]1CN(C)S(=O)(=O)c1ccc(F)cc1`, the cytotoxicity call was “inactive”.
As for `NCc1cccc(-c2ccccc2)c1`, the cytotoxicity call is “inactive”.
With `C[C@H](CO)N1C[C@H](C)[C@@H](CN(C)C(=O)Nc2cccc3ccccc23)Oc2ccc(NC(=O)Nc3ccc(F)cc3)cc2C1=O` the entry was “inactive”; with `O=C(C[C@H]1CC[C@H](NS(=O)(=O)c2ccc(F)cc2)[C@H](CO)O1)N1CCC(Cc2ccccc2)CC1`, “inactive”.
In the case of `COC12C(COC(N)=O)C3=C(C(=O)C(C)=C(N)C3=O)N1CC1NC12` (centres undefined), the cytotoxicity call was “inactive”.
On to `COc1ccc2c3c(n(c2c1)C)[C@@H](CO)N(C[C@]13CN(C1)C(=O)Nc1cccc(c1)F)C(=O)C1CCOCC1`, for which the cytotoxicity call is “inactive”.
For the molecule `C[C@@H]1CCCCO[C@@H](CN(C)C(=O)Nc2cccc3ccccc23)[C@@H](C)CN([C@@H](C)CO)C(=O)c2cc(NC(=O)C3CCCCC3)ccc2O1`, the cytotoxicity call is “active”.
With `COc1ccc(-c2ccc3c(c2)O[C@H](CN(C)CC2CCOCC2)[C@H](C)CN([C@H](C)CO)S3(=O)=O)cc1` the entry was “inactive”.
`CC(C)NC(=O)N(C)C[C@@H]1Oc2ccc(NS(=O)(=O)c3cccs3)cc2C(=O)N([C@@H](C)CO)C[C@H]1C`: the cytotoxicity call was “inactive”.
With `C[C@@H]1CCCCO[C@@H](CN(C)Cc2ccc(Cl)c(Cl)c2)[C@H](C)CN([C@@H](C)CO)C(=O)c2cc(NC(=O)Cc3ccccc3)ccc2O1` the entry was “inactive”; with `C[C@@H]1CN([C@H](C)CO)C(=O)c2cc(NC(=O)Nc3ccc(C(F)(F)F)cc3)ccc2O[C@@H]1CN(C)Cc1ccc(Cl)c(Cl)c1`, “active”.
With `O=C1CN(S(=O)(=O)Cc2ccccc2)C[C@H]2[C@H](c3ccc(C#Cc4ccc(F)cc4)cc3)[C@H](CO)N12` the entry was “active”; with `COc1ccc(CN(C)C[C@H]2Oc3c(NS(=O)(=O)c4cn(C)cn4)cccc3C(=O)N([C@H](C)CO)C[C@H]2C)cc1`, “inactive”.
Turning to `CC(C)c1cccc(C(C)C)c1NC(=O)Cc1cccs1`, the cytotoxicity call was “inactive”.
With `COc1ccc(NC(=O)N(C)C[C@@H]2Oc3ccc(NC(=O)Nc4ccc(C(F)(F)F)cc4)cc3CC(=O)N([C@@H](C)CO)C[C@@H]2C)cc1` the entry was “inactive”; with `CO[C@@H](CN(C)S(=O)(=O)c1cccc(Cl)c1)[C@@H](C)CN([C@H](C)CO)S(=O)(=O)c1cccc(Cl)c1`, “inactive”.
With `COc1ccccc1CNC(=O)C[C@@H]1C[C@@H]2c3cc(NC(=O)c4ccc5c(c4)OCO5)ccc3O[C@@H]2[C@@H](CO)O1` the entry was “inactive”; with `Nn1c(-c2ccncc2)nncc1=O`, “inactive”; with `CC(C)NC(=O)N(C)C[C@@H]1OCCCC[C@H](C)Oc2ccc(NC(=O)C3CCCCC3)cc2C(=O)N([C@H](C)CO)C[C@@H]1C`, “inactive”.
With `O=C(N[C@H](NC(=S)Nc1ccc(F)c([N+](=O)[O-])c1)C(Cl)(Cl)Cl)C(c1ccccc1)c1ccccc1` the entry was “active”; with `COc1ccc2c3c([nH]c2c1)[C@H](CO)N(CC1CCCCC1)C[C@]13CCN(CC1)C(=O)NC1CCCC1`, “active”; with `CC(N)O.Cc1cc(CC(C)CC(C)(C)C)n(O)c(=O)c1` (centres undefined), “inactive”.
Turning to `C[C@@H]1CCCCO[C@@H](CN(C)Cc2ccc(Cl)c(Cl)c2)[C@@H](C)CN([C@@H](C)CO)C(=O)c2cc(NC(=O)CCC(F)(F)F)ccc2O1`, the cytotoxicity call is “inactive”.
With `Cc1cccnc1[C@H](c1ccc(F)cc1)N(C)C(=O)C1CCN(CCOc2ccc(Cl)cc2Cl)CC1` the entry was “active”; with `C[C@@H]1CN([C@@H](C)CO)C(=O)Cc2cc(NC(=O)Nc3cccc4ccccc34)ccc2O[C@H]1CN(C)CC1CCCCC1`, “inactive”; with `CN(CC(=O)O)C1CCCC1`, “inactive”.
With `C[C@H]1CCCCO[C@H](CN(C)Cc2ccc3c(c2)OCO3)[C@@H](C)CN([C@@H](C)CO)C(=O)c2cc(NC(=O)Nc3cccc4ccccc34)ccc2O1` the entry was “inactive”.
With `C[C@@H]1CN([C@H](C)CO)C(=O)c2cc(NS(=O)(=O)c3ccc(Cl)cc3)ccc2O[C@@H]1CN(C)Cc1ccc(C(F)(F)F)cc1` the entry was “active”.
In the case of `Cc1ccc(S(=O)(=O)Nc2ccc3c(c2)C(=O)N([C@H](C)CO)C[C@@H](C)[C@H](CN(C)Cc2ccc(-c4ccccc4)cc2)O3)cc1`, the cytotoxicity call was “inactive”.
With `COCC(=O)Nc1ccc2c(c1)OC[C@@H](C)N(C(=O)Cc1ccccn1)C[C@@H](C)[C@@H](OC)CN(C)C2=O` the entry was “inactive”; with `COC[C@H](NC(=O)c1cnc(C)s1)C(=O)N[C@@H](COC)C(=O)N[C@@H](Cc1ccccc1)C(=O)[C@@]1(C)CO1`, “active”.
With `COc1ccc(S(=O)(=O)Nc2ccc3c(c2)CC(=O)N([C@H](C)CO)C[C@H](C)[C@@H](CN(C)Cc2ccc(-c4ccccc4)cc2)O3)cc1` the entry was “inactive”.
With `CC(C)(C)[S@@](=O)N1Cc2cc(C(=O)N3CCc4ccccc4C3)nc(-c3cccc(-c4ccncc4)c3)c2[C@H]1CCO` the entry was “inactive”; with `Cc1ccc(S(=O)(=O)Nc2cccc3c2O[C@H](CN(C)C(=O)Nc2cccc4ccccc24)[C@@H](C)CN([C@@H](C)CO)C3=O)cc1`, “active”.
`C[C@@H]1CCCCO[C@H](CN(C)C(=O)Nc2ccc(F)cc2)[C@@H](C)CN([C@@H](C)CO)C(=O)c2cc(NC(=O)c3ccccc3)ccc2O1`: the cytotoxicity call was “inactive”.
With `COc1ccc(NC(=O)Nc2ccc3c(c2)C(=O)N([C@@H](C)CO)C[C@H](C)[C@H](CN(C)Cc2ccc(C(=O)O)cc2)OCCCC[C@@H](C)O3)cc1` the entry was “inactive”; with `CC[C@H](C)C[C@H](C)CCCCCCCCC(=O)N[C@H]1C[C@@H](O)[C@@H](NCCN)NC(=O)[C@@H]2[C@@H](O)CCN2C(=O)[C@H]([C@H](O)CCN)NC(=O)[C@H]([C@H](O)[C@@H](O)c2ccc(O)cc2)NC(=O)[C@@H]2C[C@@H](O)CN2C(=O)[C@H]([C@@H](C)O)NC1=O`, “inactive”; with `CCCCCc1ccccn1`, “inactive”.
As for `O=C(C[C@H]1CC[C@@H]2[C@H](COC[C@H](O)CN2C(=O)Nc2cccc(Cl)c2)O1)NCCCN1CCOCC1`, the cytotoxicity call is “inactive”.
For the molecule `O=C(Nc1ccc(Cl)cc1C(=O)c1ccc(Cl)cc1)c1cc(Br)ccc1NS(=O)(=O)c1ccc(Cl)cc1`, the cytotoxicity call is “inactive”.
As for `COc1ccc(NC(=O)N(C)C[C@@H]2OCc3cnnn3CCCC(=O)N([C@H](C)CO)C[C@@H]2C)c(OC)c1`, the cytotoxicity call is “inactive”.
As for `C[C@@H]1CCCCO[C@@H](CN(C)Cc2ccccc2)[C@H](C)CN([C@H](C)CO)C(=O)c2cc(NC(=O)Nc3ccc(C(F)(F)F)cc3)ccc2O1`, the cytotoxicity call is “inactive”.
With `C[C@H]1CN([C@@H](C)CO)C(=O)c2cc(NC(=O)Nc3ccc(F)cc3)ccc2O[C@@H]1CN(C)Cc1ccc(C(F)(F)F)cc1` the entry was “inactive”; with `O=[N+]([O-])c1ccc(NCCNCCO)cc1`, “inactive”; with `CNCC(=O)O`, “inactive”.
With `C[C@H]1CN([C@@H](C)CO)C(=O)Cc2cc(NC(=O)Nc3ccc(C(F)(F)F)cc3)ccc2O[C@@H]1CN(C)Cc1ccccc1` the entry was “inactive”; with `Cc1ccc(S(=O)(=O)N(C)C[C@H]2Oc3ccc(NS(=O)(=O)c4cccs4)cc3CC(=O)N([C@@H](C)CO)C[C@@H]2C)cc1`, “inactive”; with `C[C@H](CO)N1C[C@H](C)[C@@H](CN(C)C(=O)Nc2ccc(C(F)(F)F)cc2)Oc2c(NS(C)(=O)=O)cccc2C1=O`, “inactive”.
With `C[C@H]1CN([C@@H](C)CO)S(=O)(=O)c2ccc(C#Cc3ccccc3F)cc2O[C@H]1CN(C)C(=O)c1ccc2c(c1)OCO2` the entry was “inactive”.
